Sampled rows, rich in hits. Any-hit rate of the full collection: about 6.9%.
Cy5 interf NS3h: Cy5 fluorescence quenchers or enhancers, artefact control for HCV NS3 helicase inhibitor project, biochemical, ChemBridge library, Cy5 readout; Cy5-dT15 DNA with NS3h, fluorescence interference; actives lie on both sides; signal over control mean, under 1 quenches; fluorescence interference ratio at 100 µM; 16,000 compounds, 6% hits;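 active = compound fluorescence over control fluorescence at most 0.8, a quencher, or at least a set upper limit, an enhancer; inactive = ratio between 0.8 and the set upper limit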
HCV NS3h FP: HCV NS3 helicase inhibitors, primary screen, biochemical, fluorescence polarization, ChemBridge library; inhibition, % at 100 µM; 16,000 compounds, 1.6% hits; NS3h Cy5-dT15 DNA binding; Hepatitis C virus NS3 helicase;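 active = inhibition above the average over every tested compound plus 3 SD, cut at about 40% in these data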
* marks the source's active call; other numbers are inactive results.

SMILES	Cy5 interf NS3h	HCV NS3h FP
O=C(Nc1sc2c(c1C(=O)NCCc1ccccc1)CCCCC2)c1ccccc1F	0.99	4
CCC(=O)Nc1ccc(NC(=O)c2ccc(Br)o2)cc1	1	-3
COC(=O)c1cccc(-c2ccc(/C=C3/C(=O)NN(c4cccc(Cl)c4)C3=O)o2)c1	0.77*	12
CC1=C(C(=O)Nc2ccc(C)c(Cl)c2)C(c2cccc([N+](=O)[O-])c2)NC(=O)N1 (stereo not drawn)	0.9	1
COc1ccccc1/C=N\n1c(-c2ccccc2C)nc2ccccc2c1=O	0.89	18
CCCCOc1ccc(C(=O)O/N=C(\c2ccncc2)c2ccc([N+](=O)[O-])cc2)cc1	0.75*	10
O=C(CC1S/C(=N/N=C\c2ccco2)NC1=O)Nc1ccccc1F (stereo not drawn)	1.2	-1
CC(C)=CC1C(CNC(=O)C(Cl)(Cl)Cl)C1(C)C (stereo not drawn)	1.1	4
COc1ccccc1N1C(=O)NC(=O)C(=Cc2cc(OC)c(O)c([N+](=O)[O-])c2)C1=O	0.87	34
O=C1/C(=C/c2ccccc2OCc2ccc([N+](=O)[O-])cc2)SC(=S)N1c1ccccc1	0.75*	12
CCCCOC(=O)c1ccc(NC(C)=O)cc1	0.68*	11
CCN(CC)C(NC(=O)C(C)(C)C)C(Cl)(Cl)Cl (stereo not drawn)	0.99	-6
CCOc1ccc(/C=C2/N=C(c3sc4ccccc4c3Cl)OC2=O)cc1	1.1	0
CC(=O)c1ccc2c(c1)c1ccccc1n2C	0.98	18
Cc1ccc2oc(-c3cccc(N)c3C)nc2c1	0.56*	9
COc1ccc(/C=C2\C(=O)N(c3nc(-c4ccc(C)cc4)cs3)N=C2C)cc1	0.7*	21
O=C(CCC1CCCC1)Nc1ccc2c(c1)oc1ccccc12	1.1	5
COc1cc(/C=N\N2C(=O)CSC2=S)ccc1OCCOc1ccc(C(C)(C)C)cc1	1.1	11
Cc1ccc(-c2cc(NC(=O)c3ccc(Cl)cc3Cl)n[nH]2)cc1	0.82	-3
O=c1nc(SCc2ccccc2Cl)sc2ccccc12	1	7
Cc1cc(C)cc(N2C(=O)NC(=O)/C(=C\c3ccc(Cl)cc3)C2=O)c1	1.1	14
COc1cc(NC(=O)c2nn3c(c2Cl)NC(c2ccc(OC)c(OC)c2)CC3C(F)(F)F)cc([N+](=O)[O-])c1 (stereo not drawn)	0.94	23
CN1C(=O)C(=O)C(=C(O)c2ccc(Cl)cc2)C1c1cccc([N+](=O)[O-])c1 (stereo not drawn)	1.2	5
O=C(O)CN1C(=O)/C(=C/c2ccccc2OCc2ccc([N+](=O)[O-])cc2)SC1=S	1.1	24
CSc1ccccc1N1C(=O)C2CC(C)=C(C)CC2C1=O (stereo not drawn)	1	0
SMILES	Cy5 interf NS3h	HCV NS3h FP
Cc1ccc(CN2CCN(N=Cc3cccc(Br)c3)CC2)c(C)c1	1	2
CCN(CC)C(=O)CN(c1cccc(Br)c1)S(=O)(=O)c1ccccc1	1	9
NC1=NC(=O)/C(=C/c2ccccc2OCc2ccc([N+](=O)[O-])cc2)S1	0.97	-7
COc1ccc(/C=C2/N=C(c3ccc(Br)cc3)OC2=O)cc1	1.2*	12
Cc1ccc(SCC(=O)Nc2cccc([N+](=O)[O-])c2)cc1	0.95	13
O=C1C(=O)N(Cc2ccccc2)C(c2ccccc2F)C1=C(O)c1ccccc1 (stereo not drawn)	1	-3
O=c1oc(-c2cccc(F)c2)nc2ccc(Cc3ccc4nc(-c5cccc(F)c5)oc(=O)c4c3)cc12	0.77*	20
O=C(c1ccc(F)cc1)c1ccc(NS(=O)(=O)c2ccc(Cl)cc2)cc1	1.2*	-3
O=C(COc1cccc([N+](=O)[O-])c1)Nc1cccc(-c2nc3ccccc3[nH]2)c1	0.96	-11
COc1ccc(/C=C2/C(C)=C(C#N)c3nc(N)c(C#N)c(C)c32)cc1Br	0.96	14
COc1ccc(OC)c(Cn2c(O)c(C=C3C=CC=N3)c(=O)[nH]c2=O)c1	0.88	17
CCN(CC)c1ccc(/C=N/NC(N)=O)cc1	1.1	5
Cc1ccc(C(=O)Nc2nc3ccccc3n2Cc2ccc(Cl)cc2)cc1	1.1	-10
O=C(Nc1ccc(-c2nc3ncccc3o2)cc1)c1ccc(-c2cccc(Cl)c2)o1	1.2*	-44
COc1ccc(NC(=O)/C(C#N)=C\c2cc(C)n(-c3ccc([N+](=O)[O-])cc3)c2C)cc1	1	6
O=C1C2=C(Nc3[nH]n(-c4ccccc4)c(=O)c3C2c2ccccc2)c2ccccc21 (stereo not drawn)	0.76*	6
Cc1ccc(C(=O)NC(NC(=S)Nc2ccccc2)C(Cl)(Cl)Cl)cc1 (stereo not drawn)	0.96	0
Cc1sc(NC(=O)CN2C(=O)c3ccccc3C2=O)nc1-c1ccccc1	1.1	7
CCOC(=O)COc1ccc2oc(C)c(C(=O)OC(C)C)c2c1	0.86	14
CCOC(=O)C1=C(C)N=c2s/c(=C\c3ccc([N+](=O)[O-])o3)c(=O)n2C1c1ccc(C)cc1 (stereo not drawn)	0.75*	13
Cc1oc(C(=O)O)cc1COc1ccc(-c2ccccc2)cc1	1.1	3
CC(=O)Nc1nc(C)c(-c2csc(Nc3ncccn3)n2)s1	0.51*	-17
NC1=NC(=O)/C(=C\c2ccccc2Cl)S1	1.1	8
COc1ccc(C2C(=C(O)c3ccc(C)cc3)C(=O)C(=O)N2c2ncc(S(=O)(=O)c3ccc([N+](=O)[O-])cc3)s2)cc1 (stereo not drawn)	0.84	14
O=C(c1ccc(Cl)cc1)N1CCN=C1c1ccccc1	0.64*	2
SMILES	Cy5 interf NS3h	HCV NS3h FP
O=C(O/C(=C/c1nccn1Cc1ccc(Cl)cc1)c1ccccc1)c1ccccc1	1.2*	6
O=C1C2C3CCC(O3)C2C(=O)N1c1cccc([N+](=O)[O-])c1 (stereo not drawn)	0.9	0
O=CN1CCN(C(=O)COc2ccc3ccccc3c2)CC1	1.2	3
CCOc1ccc(NC(=O)c2cccc(-c3ccc(OC(C)=O)cc3)c2)cc1	0.86	25
O=C(C1=C(O)C(=O)N(c2ncc(S(=O)(=O)c3ccc([N+](=O)[O-])cc3)s2)C1c1ccc(F)cc1)c1ccco1 (stereo not drawn)	0.79*	11
CCOC(=O)c1sc(NC(=O)c2ccc(OCC)c(Cl)c2)nc1C	0.93	57*
O=C1CSC(=S)N1c1ccc(Cl)cc1	1	7
CCN1C(=O)C(=Cc2ccc(-c3cccc(C(=O)O)c3)o2)C(=O)N(CC)C1=S	1.2*	54*
NC(=O)COc1ccc(/C=c2/sc3n(c2=O)CCCN=3)cc1	1.2*	10
O=C1NC(=O)/C(=C/c2ccc(OC(=O)c3ccccc3I)cc2)S1	1.1	8
COc1cc(C2C3=C(CC(C)(C)CC3=O)OC3=C2C(=O)CC(C)(C)C3)cc(I)c1O	1.1	7
O=C(O)c1cnn2c1NC(c1ccc(F)cc1)CC2C(F)(F)F (stereo not drawn)	0.95	-4
Cc1ccc(C2CC(C(F)(F)F)n3nc(C(=O)N4CCN(Cc5ccccc5)CC4)cc3N2)cc1 (stereo not drawn)	0.76*	11
O=c1[nH]c(=O)n(Cc2ccccc2)c(O)c1C=C1C=CC=N1	0.77*	11
O=C(Nc1ccc(Nc2ccccc2)cc1)c1ccc([N+](=O)[O-])cc1	0.95	17
O=C1NN(c2ccc(F)cc2)C(=O)/C1=C\c1ccc(-c2cccc(C(=O)O)c2)o1	0.82	15
c1cncc(-c2noc(COc3ccc4ccccc4c3)n2)c1	0.96	13
Cc1ccc2oc(C(Cl)(Cl)Cl)cc(=O)c2c1	0.6*	-2
CCOC(=O)CN1C(c2ccccc2OC)Nc2ccc(Br)cc2C1c1ccccc1 (stereo not drawn)	0.94	10
